For one sequence, binding signal results are on record in paper PMC7862700, “An all-to-all approach to the identification of sequence-specific readers for epigenetic DNA modifications on cytosine”.

Holding throughout (test): DAPPL (digital affinity profiling via proximity ligation, sequencing); 10 mM Tris-HCl pH 7.5, 50 mM NaCl, 1 mM DTT, 4% glycerol, room temperature, 30 min; GST-TFs on glutathione beads, 16-mer random dsDNA library, 0.1% formaldehyde crosslink after washing; high values mean tight binding
One test addresses T1, FLI1 (Homo sapiens, UniProt Q01543 1-452).
T1 sequence: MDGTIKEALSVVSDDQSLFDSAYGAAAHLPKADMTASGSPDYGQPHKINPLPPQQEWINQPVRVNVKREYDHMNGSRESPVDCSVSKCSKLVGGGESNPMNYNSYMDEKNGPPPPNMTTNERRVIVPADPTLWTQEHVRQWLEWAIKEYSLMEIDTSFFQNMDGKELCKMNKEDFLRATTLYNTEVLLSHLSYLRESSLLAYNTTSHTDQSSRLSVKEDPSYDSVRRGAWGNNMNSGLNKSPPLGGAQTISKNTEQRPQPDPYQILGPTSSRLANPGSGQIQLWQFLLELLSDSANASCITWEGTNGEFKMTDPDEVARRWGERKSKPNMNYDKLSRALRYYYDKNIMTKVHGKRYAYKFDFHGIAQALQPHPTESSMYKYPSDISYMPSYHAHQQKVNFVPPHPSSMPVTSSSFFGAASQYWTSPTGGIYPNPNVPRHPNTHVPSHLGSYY
Particulars: protein: recombinant; tags: N-terminal GST; dsDNA, one strand shown. In a few lines: (§1)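 Pools were built from human transcription factors expressed in yeast as GST fusions, captured on glutathione beads and DNA-barcoded, along with a tag-only sample. Incubation with 200 nmole of a 16-mer random double-stranded DNA library lasted 30 min at room temperature in Tris/NaCl/DTT/glycerol buffer, and was followed by washing, 0.1% formaldehyde crosslinking, proximity ligation, PCR amplification and Illumina NextSeq500 sequencing. Binding signal is the quotient of each hexamer's read frequency for a factor and its frequency for the tag-only sample.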

The next test deals with T2, ELK1 (Homo sapiens, UniProt P19419 1-428).
T2 sequence: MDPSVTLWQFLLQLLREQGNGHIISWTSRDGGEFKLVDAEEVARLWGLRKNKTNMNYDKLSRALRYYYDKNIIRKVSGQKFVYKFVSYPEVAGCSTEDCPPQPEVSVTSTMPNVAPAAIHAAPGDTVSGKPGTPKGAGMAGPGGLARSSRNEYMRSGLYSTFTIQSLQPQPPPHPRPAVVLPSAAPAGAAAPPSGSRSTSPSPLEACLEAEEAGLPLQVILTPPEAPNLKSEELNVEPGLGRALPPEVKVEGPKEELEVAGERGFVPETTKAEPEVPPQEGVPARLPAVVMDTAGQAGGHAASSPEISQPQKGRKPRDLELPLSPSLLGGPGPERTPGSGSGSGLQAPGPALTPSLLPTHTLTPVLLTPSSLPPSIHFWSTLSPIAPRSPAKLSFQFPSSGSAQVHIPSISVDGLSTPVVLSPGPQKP
Particulars: protein: recombinant; tags: N-terminal GST; dsDNA, one strand shown. In a few lines: as §1

The target of another test is T3, GABPA (Homo sapiens, UniProt Q06546 1-454).
T3 sequence: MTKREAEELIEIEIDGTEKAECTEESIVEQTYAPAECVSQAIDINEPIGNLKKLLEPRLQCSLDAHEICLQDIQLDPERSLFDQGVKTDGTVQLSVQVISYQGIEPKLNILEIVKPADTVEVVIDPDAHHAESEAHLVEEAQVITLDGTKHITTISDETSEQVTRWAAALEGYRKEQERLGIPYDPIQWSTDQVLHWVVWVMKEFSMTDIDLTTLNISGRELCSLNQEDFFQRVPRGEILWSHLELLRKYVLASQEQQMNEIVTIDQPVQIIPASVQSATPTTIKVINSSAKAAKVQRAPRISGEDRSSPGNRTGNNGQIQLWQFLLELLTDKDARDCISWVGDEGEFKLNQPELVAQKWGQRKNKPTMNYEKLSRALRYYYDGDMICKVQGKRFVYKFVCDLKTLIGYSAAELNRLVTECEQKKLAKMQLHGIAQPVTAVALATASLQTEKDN
Particulars: protein: recombinant; tags: N-terminal GST; dsDNA, one strand shown. In a few lines:
as §1

The target of a further test is T4, ERG (Homo sapiens, UniProt P11308 1-479).
T4 sequence: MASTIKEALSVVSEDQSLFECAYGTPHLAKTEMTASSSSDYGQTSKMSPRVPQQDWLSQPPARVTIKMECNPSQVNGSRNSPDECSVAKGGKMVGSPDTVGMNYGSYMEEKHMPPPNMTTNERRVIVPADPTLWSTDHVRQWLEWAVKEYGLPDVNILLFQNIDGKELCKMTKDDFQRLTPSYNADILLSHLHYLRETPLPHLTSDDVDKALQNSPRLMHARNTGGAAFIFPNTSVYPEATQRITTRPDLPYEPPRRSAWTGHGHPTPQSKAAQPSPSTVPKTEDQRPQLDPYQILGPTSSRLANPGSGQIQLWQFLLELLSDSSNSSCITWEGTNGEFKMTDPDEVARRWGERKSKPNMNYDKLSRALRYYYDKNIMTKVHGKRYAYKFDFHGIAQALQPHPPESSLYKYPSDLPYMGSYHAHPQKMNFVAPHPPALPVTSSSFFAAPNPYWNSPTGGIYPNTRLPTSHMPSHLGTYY
Particulars: protein: recombinant; tags: N-terminal GST; dsDNA, one strand shown. An outline of the steps:
as §1

In another test the target is ELF1 (Homo sapiens, UniProt P32519 1-619). Particulars: protein: recombinant; tags: N-terminal GST; dsDNA, one strand shown. In a few lines:
as §1

The target in another test is T5, EHF (Homo sapiens, UniProt Q9NZC4 1-300).
T5 sequence: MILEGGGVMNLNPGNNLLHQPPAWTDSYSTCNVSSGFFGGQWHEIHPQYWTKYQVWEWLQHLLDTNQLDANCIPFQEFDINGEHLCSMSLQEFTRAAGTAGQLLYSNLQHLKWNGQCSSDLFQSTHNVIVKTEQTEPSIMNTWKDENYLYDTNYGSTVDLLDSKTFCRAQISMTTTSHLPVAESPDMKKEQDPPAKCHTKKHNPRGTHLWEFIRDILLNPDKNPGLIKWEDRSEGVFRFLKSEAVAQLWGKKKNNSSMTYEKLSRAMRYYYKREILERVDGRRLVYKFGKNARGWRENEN
Particulars: protein: recombinant; tags: N-terminal GST; dsDNA, one strand shown. In a few lines:
as §1

A further test addresses SPI1 (Homo sapiens, UniProt P17947 1-270). Particulars: protein: recombinant; tags: N-terminal GST; dsDNA, one strand shown. An outline of the steps:
as §1

A further test deals with SPIB (Homo sapiens, UniProt Q01892 1-262). Particulars: protein: recombinant; tags: N-terminal GST; dsDNA, one strand shown. In a few lines:
as §1

The target of another test is T6, ELK3 (Homo sapiens, UniProt P41970 1-407).
T6 sequence: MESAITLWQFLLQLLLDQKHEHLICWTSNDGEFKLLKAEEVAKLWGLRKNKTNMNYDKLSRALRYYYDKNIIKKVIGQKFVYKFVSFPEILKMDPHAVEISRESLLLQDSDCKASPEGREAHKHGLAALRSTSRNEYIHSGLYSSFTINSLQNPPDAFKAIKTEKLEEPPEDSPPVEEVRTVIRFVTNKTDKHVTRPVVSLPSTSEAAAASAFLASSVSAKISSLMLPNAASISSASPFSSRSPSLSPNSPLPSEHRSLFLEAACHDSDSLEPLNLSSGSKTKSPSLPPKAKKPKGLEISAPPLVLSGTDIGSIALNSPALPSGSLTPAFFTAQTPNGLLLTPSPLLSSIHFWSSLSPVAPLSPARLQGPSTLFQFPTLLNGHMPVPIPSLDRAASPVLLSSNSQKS
Particulars: protein: recombinant; tags: N-terminal GST; dsDNA, one strand shown. In a few lines: as §1

A further test deals with T7, FEV (Homo sapiens, UniProt Q99581 1-238).
T7 sequence: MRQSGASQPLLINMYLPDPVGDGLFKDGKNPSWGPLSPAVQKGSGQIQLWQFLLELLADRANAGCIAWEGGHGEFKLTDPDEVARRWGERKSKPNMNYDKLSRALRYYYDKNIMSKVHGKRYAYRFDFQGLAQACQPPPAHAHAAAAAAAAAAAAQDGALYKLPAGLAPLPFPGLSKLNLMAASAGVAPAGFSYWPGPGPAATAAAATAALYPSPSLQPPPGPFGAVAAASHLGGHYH
Particulars: protein: recombinant; tags: N-terminal GST; dsDNA, one strand shown. An outline of the steps: as §1

In another test the target is ETV5 (Homo sapiens, UniProt P41161 1-510). Particulars: protein: recombinant; tags: N-terminal GST; dsDNA, one strand shown. In a few lines:
as §1

The target of another test is HSF1 (Homo sapiens, UniProt Q00613 1-529). Particulars: protein: recombinant; tags: N-terminal GST; chain copies: 3; dsDNA, one strand shown. In a few lines: as §1
In a further test the target is T8, SPIC (Homo sapiens, UniProt Q8N5J4 1-248).
T8 sequence: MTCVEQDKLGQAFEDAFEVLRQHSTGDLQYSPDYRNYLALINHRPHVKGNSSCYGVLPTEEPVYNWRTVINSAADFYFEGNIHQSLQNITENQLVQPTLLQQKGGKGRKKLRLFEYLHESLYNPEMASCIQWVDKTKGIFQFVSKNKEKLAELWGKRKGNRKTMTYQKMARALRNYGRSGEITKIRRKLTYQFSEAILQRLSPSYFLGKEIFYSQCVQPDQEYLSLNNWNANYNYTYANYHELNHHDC
Particulars: protein: recombinant; tags: N-terminal GST; dsDNA, one strand shown. An outline of the steps: as §1

In a further test the target is ELF4 (Homo sapiens, UniProt Q99607 1-663). Particulars: protein: recombinant; tags: N-terminal GST; dsDNA, one strand shown. An outline of the steps:
as §1

Another test addresses T9, ELK4 (Homo sapiens, UniProt P28324-2 1-405).
T9 sequence: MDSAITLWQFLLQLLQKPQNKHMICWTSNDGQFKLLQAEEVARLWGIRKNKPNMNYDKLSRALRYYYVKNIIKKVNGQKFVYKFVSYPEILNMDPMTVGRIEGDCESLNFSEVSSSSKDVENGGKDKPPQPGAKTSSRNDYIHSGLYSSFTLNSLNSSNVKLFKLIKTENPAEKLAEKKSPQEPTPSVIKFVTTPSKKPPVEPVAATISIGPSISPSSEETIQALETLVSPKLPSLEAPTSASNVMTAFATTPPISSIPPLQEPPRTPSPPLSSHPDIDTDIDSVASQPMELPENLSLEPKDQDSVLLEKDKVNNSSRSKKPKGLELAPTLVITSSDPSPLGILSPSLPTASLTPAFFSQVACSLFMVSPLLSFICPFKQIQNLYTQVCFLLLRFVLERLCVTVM
Particulars: protein: recombinant; tags: N-terminal GST; dsDNA, one strand shown. An outline of the steps:
as §1

In another test the target is T10, ETV2 (Homo sapiens, UniProt O00321 1-342).
T10 sequence: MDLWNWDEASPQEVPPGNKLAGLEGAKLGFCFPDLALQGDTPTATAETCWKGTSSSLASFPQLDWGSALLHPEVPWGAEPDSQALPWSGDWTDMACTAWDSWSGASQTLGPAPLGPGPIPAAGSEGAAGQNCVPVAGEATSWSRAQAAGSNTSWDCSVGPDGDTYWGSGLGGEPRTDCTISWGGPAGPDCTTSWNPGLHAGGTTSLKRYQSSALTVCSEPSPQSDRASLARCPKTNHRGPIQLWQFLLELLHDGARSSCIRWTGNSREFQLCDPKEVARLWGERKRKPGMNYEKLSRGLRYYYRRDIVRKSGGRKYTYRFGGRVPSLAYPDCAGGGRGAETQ
Particulars: protein: recombinant; tags: N-terminal GST; dsDNA, one strand shown. An outline of the steps: as §1

In a further test the target is T11, ELF3 (Homo sapiens, UniProt P78545 1-371).
T11 sequence: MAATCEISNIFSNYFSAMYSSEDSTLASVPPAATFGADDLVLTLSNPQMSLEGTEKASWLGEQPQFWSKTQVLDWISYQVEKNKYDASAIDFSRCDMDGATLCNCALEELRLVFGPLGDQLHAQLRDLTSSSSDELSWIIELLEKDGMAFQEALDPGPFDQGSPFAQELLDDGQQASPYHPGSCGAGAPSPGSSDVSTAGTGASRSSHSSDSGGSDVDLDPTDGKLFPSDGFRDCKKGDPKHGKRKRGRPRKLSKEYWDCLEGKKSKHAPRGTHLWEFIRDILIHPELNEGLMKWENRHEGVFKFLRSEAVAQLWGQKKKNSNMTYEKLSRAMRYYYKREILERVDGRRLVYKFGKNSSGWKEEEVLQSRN
Particulars: protein: recombinant; tags: N-terminal GST; dsDNA, one strand shown. An outline of the steps: as §1

The next test addresses CRX (Homo sapiens, UniProt O43186 1-299). Particulars: protein: recombinant; tags: N-terminal GST; dsDNA, one strand shown. In a few lines:
as §1

Another test concerns the target ETV1 (Homo sapiens, UniProt P50549 1-477). Particulars: protein: recombinant; tags: N-terminal GST; dsDNA, one strand shown. An outline of the steps:
as §1

Chain of ETV1 (P50549 whole entry): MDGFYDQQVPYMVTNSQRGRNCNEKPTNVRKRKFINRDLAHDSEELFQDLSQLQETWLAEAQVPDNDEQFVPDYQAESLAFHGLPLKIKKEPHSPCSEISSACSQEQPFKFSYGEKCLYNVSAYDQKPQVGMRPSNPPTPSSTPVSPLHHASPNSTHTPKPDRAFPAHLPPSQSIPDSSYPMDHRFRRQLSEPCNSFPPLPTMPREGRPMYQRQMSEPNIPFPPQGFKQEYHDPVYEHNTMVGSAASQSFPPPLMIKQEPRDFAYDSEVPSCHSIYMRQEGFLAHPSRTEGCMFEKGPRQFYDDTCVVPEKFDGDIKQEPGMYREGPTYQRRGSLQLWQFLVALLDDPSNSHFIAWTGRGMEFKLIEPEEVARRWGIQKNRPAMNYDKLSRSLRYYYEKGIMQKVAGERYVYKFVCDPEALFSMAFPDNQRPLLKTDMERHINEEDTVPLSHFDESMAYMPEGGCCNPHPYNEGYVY
Chain of ETV5 (P41161 whole entry): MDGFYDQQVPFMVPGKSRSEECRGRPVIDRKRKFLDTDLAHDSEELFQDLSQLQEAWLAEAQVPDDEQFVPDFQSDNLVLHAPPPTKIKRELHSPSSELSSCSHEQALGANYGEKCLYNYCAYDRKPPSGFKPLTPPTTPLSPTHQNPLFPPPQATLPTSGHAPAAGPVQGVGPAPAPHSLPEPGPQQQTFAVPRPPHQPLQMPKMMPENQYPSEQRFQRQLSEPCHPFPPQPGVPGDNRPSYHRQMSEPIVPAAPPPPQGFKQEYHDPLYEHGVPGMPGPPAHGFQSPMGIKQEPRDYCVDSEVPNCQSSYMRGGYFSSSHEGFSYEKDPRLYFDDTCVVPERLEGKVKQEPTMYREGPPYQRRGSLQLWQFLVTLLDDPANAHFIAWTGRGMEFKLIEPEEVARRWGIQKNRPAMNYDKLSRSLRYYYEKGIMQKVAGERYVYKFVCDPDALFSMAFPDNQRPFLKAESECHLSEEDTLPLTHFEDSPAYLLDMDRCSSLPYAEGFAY
Chain of HSF1 (Q00613 whole entry): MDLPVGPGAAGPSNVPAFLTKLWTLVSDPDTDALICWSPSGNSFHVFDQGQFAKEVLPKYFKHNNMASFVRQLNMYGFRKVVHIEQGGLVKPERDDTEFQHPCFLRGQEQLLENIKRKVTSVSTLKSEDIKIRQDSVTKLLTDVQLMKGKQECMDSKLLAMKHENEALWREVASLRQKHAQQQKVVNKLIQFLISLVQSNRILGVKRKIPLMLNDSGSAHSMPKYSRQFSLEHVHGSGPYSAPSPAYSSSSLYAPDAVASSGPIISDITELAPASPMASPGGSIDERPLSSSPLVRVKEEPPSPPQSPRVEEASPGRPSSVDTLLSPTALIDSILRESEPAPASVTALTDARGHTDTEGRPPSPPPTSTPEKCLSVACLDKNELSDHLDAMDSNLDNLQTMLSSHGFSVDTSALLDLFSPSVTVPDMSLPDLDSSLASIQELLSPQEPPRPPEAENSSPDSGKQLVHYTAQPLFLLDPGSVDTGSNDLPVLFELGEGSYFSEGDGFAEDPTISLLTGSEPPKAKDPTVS
Chain of ELF1 (P32519 whole entry): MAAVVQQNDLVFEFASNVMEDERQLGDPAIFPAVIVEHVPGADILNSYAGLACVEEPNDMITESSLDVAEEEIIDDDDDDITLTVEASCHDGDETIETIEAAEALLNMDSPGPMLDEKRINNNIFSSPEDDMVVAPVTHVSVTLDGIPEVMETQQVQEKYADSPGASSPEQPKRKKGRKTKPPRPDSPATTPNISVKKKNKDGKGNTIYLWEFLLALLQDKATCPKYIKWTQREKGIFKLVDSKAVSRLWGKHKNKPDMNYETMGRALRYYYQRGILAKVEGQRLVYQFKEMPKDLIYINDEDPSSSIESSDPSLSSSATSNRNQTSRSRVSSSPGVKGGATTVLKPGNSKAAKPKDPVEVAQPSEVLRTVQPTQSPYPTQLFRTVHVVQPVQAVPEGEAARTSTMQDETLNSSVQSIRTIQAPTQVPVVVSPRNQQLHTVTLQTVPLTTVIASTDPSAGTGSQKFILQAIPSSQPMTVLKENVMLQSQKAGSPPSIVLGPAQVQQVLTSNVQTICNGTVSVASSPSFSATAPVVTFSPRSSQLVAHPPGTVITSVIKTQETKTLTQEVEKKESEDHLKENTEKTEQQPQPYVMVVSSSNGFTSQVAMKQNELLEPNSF
Chain of ELF4 (Q99607 whole entry): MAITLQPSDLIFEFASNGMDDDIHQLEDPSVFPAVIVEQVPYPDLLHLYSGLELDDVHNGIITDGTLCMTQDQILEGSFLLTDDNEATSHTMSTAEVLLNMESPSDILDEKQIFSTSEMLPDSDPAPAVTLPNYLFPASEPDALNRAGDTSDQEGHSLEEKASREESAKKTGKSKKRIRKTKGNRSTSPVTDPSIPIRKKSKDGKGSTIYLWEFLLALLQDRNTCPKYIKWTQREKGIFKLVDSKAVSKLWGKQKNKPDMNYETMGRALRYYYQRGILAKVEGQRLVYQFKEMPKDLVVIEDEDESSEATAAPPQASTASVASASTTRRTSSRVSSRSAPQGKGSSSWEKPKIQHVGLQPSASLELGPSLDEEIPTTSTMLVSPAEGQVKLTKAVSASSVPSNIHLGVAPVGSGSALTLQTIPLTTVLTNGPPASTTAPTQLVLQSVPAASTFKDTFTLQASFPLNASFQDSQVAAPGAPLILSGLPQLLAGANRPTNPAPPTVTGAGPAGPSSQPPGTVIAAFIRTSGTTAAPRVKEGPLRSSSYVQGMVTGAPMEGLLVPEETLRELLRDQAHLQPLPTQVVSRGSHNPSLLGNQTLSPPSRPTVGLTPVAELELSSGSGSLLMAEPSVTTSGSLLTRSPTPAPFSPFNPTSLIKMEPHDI
Chain of CRX (O43186 whole entry): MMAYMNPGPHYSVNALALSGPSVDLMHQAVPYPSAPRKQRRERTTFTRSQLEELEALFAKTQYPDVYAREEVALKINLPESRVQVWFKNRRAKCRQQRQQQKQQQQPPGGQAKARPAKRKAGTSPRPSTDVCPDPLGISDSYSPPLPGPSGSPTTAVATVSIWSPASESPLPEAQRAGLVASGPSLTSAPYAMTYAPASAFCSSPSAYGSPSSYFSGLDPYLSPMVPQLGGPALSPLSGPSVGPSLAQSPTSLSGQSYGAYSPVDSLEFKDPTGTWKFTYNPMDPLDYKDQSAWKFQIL
Chain of SPIB (Q01892 whole entry): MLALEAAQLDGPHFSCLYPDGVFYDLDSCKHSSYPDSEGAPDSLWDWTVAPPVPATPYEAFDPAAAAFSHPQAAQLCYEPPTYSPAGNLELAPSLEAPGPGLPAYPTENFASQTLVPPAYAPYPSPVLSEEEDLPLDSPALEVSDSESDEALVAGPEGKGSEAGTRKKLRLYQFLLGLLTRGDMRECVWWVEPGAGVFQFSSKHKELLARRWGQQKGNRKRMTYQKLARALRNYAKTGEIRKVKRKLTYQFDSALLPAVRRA

ACTTGT: the binding signal is 1.27 fold enrichment (6-mer frequency, TF over GST control) with FLI1; 1.35 fold enrichment (6-mer frequency, TF over GST control) with ELK1; 1.29 fold enrichment (6-mer frequency, TF over GST control) in the test with GABPA; 1.15 fold enrichment (6-mer frequency, TF over GST control) with ERG; 1.29 fold enrichment (6-mer frequency, TF over GST control) with ELF1; 1.31 fold enrichment (6-mer frequency, TF over GST control) with EHF. In addition, the binding signal with SPI1 was 1.3 fold enrichment (6-mer frequency, TF over GST control); in the test with SPIB, 1.45 fold enrichment (6-mer frequency, TF over GST control); with ELK3, 1.31 fold enrichment (6-mer frequency, TF over GST control); with FEV, 1.28 fold enrichment (6-mer frequency, TF over GST control); with ETV5, 1.21 fold enrichment (6-mer frequency, TF over GST control); with HSF1, 1.12 fold enrichment (6-mer frequency, TF over GST control). The binding signal with SPIC is 1.08 fold enrichment (6-mer frequency, TF over GST control); with ELF4 it was 1.37 fold enrichment (6-mer frequency, TF over GST control); with ELK4, 1.36 fold enrichment (6-mer frequency, TF over GST control); with ETV2 it was 1.31 fold enrichment (6-mer frequency, TF over GST control); in the test with ELF3 it was 1.16 fold enrichment (6-mer frequency, TF over GST control); with CRX it was 1.1 fold enrichment (6-mer frequency, TF over GST control). For the same sequence, the binding signal with ETV1 was 1.29 fold enrichment (6-mer frequency, TF over GST control).
